# Data from PubChem BioAssay (NCATS).
# Inconclusive results are not listed. A number with no mark means an inactive call. The source made the active and inactive calls. The call rests on the fitted dose curve; in most records, active means well fitted cell-killing curve with a large enough effect; inconclusive means small, poorly fitted or top-dose-only effect, or effect the other way; inactive means no such curve, though single readings can be large or run the other way.
# Columns and labels:
# [1] = Quantitative High-Throughput drug screen in 47 multiple myeloma cell lines against the NCATS MIPE library collection: OCIMY1_PLB cell viability assay (AID 1918979); further: nearly all actives have a fitted effect of over 35% in size
# Summary of the method: (§1)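 Myeloma cells (500/well) treated with MIPE 4.0 compounds for 48 h at 37 °C, 5% CO2. Viability read as ATP via CellTiter-Glo luminescence after 5 min at RT; DMSO-only wells = 100%, media-only = 0% viability.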
# [2] = Quantitative High-Throughput drug screen in 47 multiple myeloma cell lines against the NCATS MIPE library collection: MM1S_ATCC cell viability assay (AID 1918980); further: nearly all actives have a fitted effect of over 45% in size
# Summary of the method: as §1
# [3] = Quantitative High-Throughput drug screen in 47 multiple myeloma cell lines against the NCATS MIPE library collection: MM1R_ATCC cell viability assay (AID 1918981); further: nearly all actives have a fitted effect of over 35% in size
# Summary of the method: as §1
# [4] = Quantitative High-Throughput drug screen in 47 multiple myeloma cell lines against the NCATS MIPE library collection: KMS28PE_JCRB cell viability assay (AID 1918983); further: nearly all actives have a fitted effect of over 35% in size
# Summary of the method: as §1
# [5] = Quantitative High-Throughput drug screen in 47 multiple myeloma cell lines against the NCATS MIPE library collection: L363_DSMZ cell viability assay (AID 1918984); further: nearly all actives have a fitted effect of over 40% in size
# Summary of the method: as §1
# [6] = Quantitative High-Throughput drug screen in 47 multiple myeloma cell lines against the NCATS MIPE library collection: KMS34_JCRB cell viability assay (AID 1918985); further: nearly all actives have a fitted effect of over 40% in size
# Summary of the method: as §1
# [7] = Quantitative High-Throughput drug screen in 47 multiple myeloma cell lines against the NCATS MIPE library collection: OCIMY7_PLB cell viability assay (AID 1918987); conditions: OCI-MY7 myeloma viability, CellTiter-Glo ATP, 48 h; viability (% of DMSO): at 45.8 µM (top of the series); further: nearly all actives have a fitted effect of over 65% in size
# Summary of the method: as §1
# [8] = Quantitative High-Throughput drug screen in 47 multiple myeloma cell lines against the NCATS MIPE library collection: OCIMY5_PLB cell viability assay (AID 1918988); further: nearly all actives have a fitted effect of over 65% in size
# Summary of the method: as §1
# [9] = Quantitative High-Throughput drug screen in 47 multiple myeloma cell lines against the NCATS MIPE library collection: OPM1_PLB cell viability assay (AID 1918989); further: nearly all actives have a fitted effect of over 40% in size
# Summary of the method: as §1
# [10] = Quantitative High-Throughput drug screen in 47 multiple myeloma cell lines against the NCATS MIPE library collection: SKMM1_PLB cell viability assay (AID 1919863); conditions: SKMM1 myeloma viability, CellTiter-Glo ATP, 48 h; viability: hits give low values; further: nearly all actives have a fitted effect of over 35% in size
# Summary of the method: as §1
# [11] = Quantitative High-Throughput drug screen in 47 multiple myeloma cell lines against the NCATS MIPE library collection: U266_ATCC cell viability assay (AID 1919864); further: nearly all actives have a fitted effect of over 35% in size
# Summary of the method: as §1
# [12] = Quantitative High-Throughput drug screen in 47 multiple myeloma cell lines against the NCATS MIPE library collection: XG6_PLB cell viability assay (AID 1919865); further: nearly all actives have a fitted effect of over 40% in size
# Summary of the method: as §1
# [13] = Quantitative High-Throughput drug screen in 47 multiple myeloma cell lines against the NCATS MIPE library collection: XG1_PLB cell viability assay (AID 1919866); further: nearly all actives have a fitted effect of over 35% in size
# Summary of the method: as §1
# [14] = Quantitative High-Throughput drug screen in 47 multiple myeloma cell lines against the NCATS MIPE library collection: VP6_DJ cell viability assay (AID 1919867); further: nearly all actives have a fitted effect of over 40% in size
# Summary of the method: as §1
# [15] = Quantitative High-Throughput drug screen in 47 multiple myeloma cell lines against the NCATS MIPE library collection: UTMC2_PLB cell viability assay (AID 1919868); conditions: CellTiter-Glo ATP luminescence, 48 h; viability (% of DMSO control): at 45.8 µM (top of the series); further: nearly all actives have a fitted effect of over 55% in size
# Summary of the method: as §1
# [16] = Quantitative High-Throughput drug screen in 47 multiple myeloma cell lines against the NCATS MIPE library collection: PE2_PLB cell viability assay (AID 1919869); further: nearly all actives have a fitted effect of over 35% in size
# Summary of the method: as §1
# [17] = Quantitative High-Throughput drug screen in 47 multiple myeloma cell lines against the NCATS MIPE library collection: PCM6_Riken cell viability assay (AID 1919870); further: nearly all actives have a fitted effect of over 30% in size
# Summary of the method: as §1
# [18] = Quantitative High-Throughput drug screen in 47 multiple myeloma cell lines against the NCATS MIPE library collection: RPMI8226_ATCC cell viability assay (AID 1919871); further: nearly all actives have a fitted effect of over 30% in size
# Summary of the method: as §1
# [19] = Quantitative High-Throughput drug screen in 47 multiple myeloma cell lines against the NCATS MIPE library collection: OPM2_DSMZ cell viability assay (AID 1919872); further: nearly all actives have a fitted effect of over 30% in size
# Summary of the method: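 Myeloma cells (500 per well) were exposed to MIPE 4.0 compounds by pin transfer and incubated 48 hours at 37C, 5% CO2. Viability was read as ATP by CellTiter-Glo luminescence, normalised to DMSO (100%) and media-only (0%) wells.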
# [20] = Quantitative High-Throughput drug screen in 47 multiple myeloma cell lines against the NCATS MIPE library collection: LP1_DSMZ cell viability assay (AID 1918982); further: nearly all actives have a fitted effect of over 35% in size
# Summary of the method: as §1
# Potency means the concentration at half of the fitted maximal effect.
smiles,measurement,setting,value
CCNC(=O)c1cc2c(-c3cc(OCCN4CCCC4)c(Cl)cc3Cl)nc(N)nc2s1,Potency,[1],3.32 µM (active)
same,Potency,[2],1.66 µM (active)
same,Potency,[3],2.09 µM (active)
same,Potency,[4],1.87 µM (active)
same,Potency,[5],0.418 µM (active)
same,Potency,[6],1.32 µM (active)
same,Potency,[7],0.372 µM (active)
same,Potency,[8],0.743 µM (active)
same,Potency,[9],0.833 µM (active)
same,Potency,[10],2.35 µM (active)
same,Potency,[11],1.05 µM (active)
same,Potency,[12],1.66 µM (active)
same,Potency,[13],0.833 µM (active)
same,Potency,[14],0.743 µM (active)
same,Potency,[15],1.48 µM (active)
same,Potency,[16],1.66 µM (active)
same,Potency,[17],0.743 µM (active)
same,Potency,[18],1.18 µM (active)
same,Potency,[19],2.96 µM (active)
O=C1c2cccc(O)c2C(=O)c2c(O)cc(CO)cc21,Potency,[1],inactive
same,Potency,[2],inactive
same,Potency,[3],inactive
same,Potency,[20],16.6 µM (active)
same,Potency,[4],5.9 µM (active)
same,Potency,[7],inactive
same,Potency,[9],inactive
same,Potency,[11],inactive
same,Potency,[13],inactive
same,Potency,[17],inactive
same,Potency,[18],16.6 µM (active)
same,Potency,[19],inactive
COc1ccnc2[nH]cc(C(=O)C(=O)N3CCN(C(=O)c4ccccc4)C[C@@H]3C)c12,Potency,[1],inactive
same,Potency,[2],inactive
same,Potency,[3],inactive
same,Potency,[20],inactive
same,Potency,[4],inactive
same,Potency,[9],inactive
same,viability,[10],120%
same,Potency,[11],inactive
same,Potency,[12],inactive
same,Potency,[13],inactive
same,Potency,[15],inactive
same,Potency,[16],inactive
same,Potency,[17],inactive
same,Potency,[19],inactive
O=c1c(O)c(-c2ccc(O)c(O)c2)oc2cc(O)ccc12,Potency,[1],23.5 µM (active)
same,Potency,[2],23.5 µM (active)
same,Potency,[3],23.5 µM (active)
same,Potency,[20],23.5 µM (active)
same,Potency,[6],18.7 µM (active)
same,Potency,[7],6.62 µM (active)
same,Potency,[8],20.9 µM (active)
same,Potency,[9],18.7 µM (active)
same,Potency,[12],18.7 µM (active)
same,Potency,[13],13.2 µM (active)
same,Potency,[15],13.2 µM (active)
same,Potency,[16],14.8 µM (active)
same,Potency,[17],9.35 µM (active)
same,Potency,[19],23.5 µM (active)
CC(=O)O[C@H]1C[C@@H]2CC[C@H]3[C@H]4C[C@H]([N+]5(C)CCCCC5)[C@@H](OC(C)=O)[C@@]4(C)CC[C@@H]3[C@@]2(C)C[C@H]1[N+]1(C)CCCCC1,Potency,[1],inactive
same,Potency,[2],2.09 µM (active)
same,Potency,[3],inactive
same,Potency,[20],inactive
same,Potency,[5],inactive
same,Potency,[6],inactive
same,viability,[10],128%
same,Potency,[11],23.5 µM (active)
same,Potency,[12],inactive
same,Potency,[13],inactive
same,Potency,[17],inactive
same,Potency,[18],inactive
same,Potency,[19],inactive
COc1ccc([C@@H]2CNC(=O)C2)cc1OC1CCCC1,Potency,[1],inactive
same,Potency,[2],0.743 µM (active)
same,Potency,[3],inactive
same,Potency,[20],inactive
same,Potency,[9],8.33 µM (active)
same,Potency,[11],1.18 µM (active)
same,Potency,[12],1.32 µM (active)
same,Potency,[13],2.64 µM (active)
same,Potency,[14],2.35 µM (active)
same,Potency,[15],6.62 µM (active)
same,Potency,[17],1.48 µM (active)
same,Potency,[18],inactive
same,Potency,[19],inactive
COc1ccc(S(=O)(=O)Nc2cc(-c3c(O)ccc4ccccc34)c(O)c3ccccc23)cc1,Potency,[1],10.5 µM (active)
same,Potency,[2],2.35 µM (active)
same,Potency,[3],23.5 µM (active)
same,Potency,[20],16.6 µM (active)
same,Potency,[5],2.64 µM (active)
same,Potency,[6],10.5 µM (active)
same,Potency,[7],2.64 µM (active)
same,Potency,[8],20.9 µM (active)
same,Potency,[12],5.9 µM (active)
same,Potency,[13],5.26 µM (active)
same,Potency,[14],9.35 µM (active)
same,Potency,[15],16.6 µM (active)
same,Potency,[17],5.26 µM (active)
same,Potency,[18],23.5 µM (active)
same,Potency,[19],11.8 µM (active)
O=C(C[C@@H]1CC=CCCC(=O)O[C@H](c2ccccc2)CNC1=O)NCc1ccc(Cl)cc1,Potency,[1],inactive
same,Potency,[2],16.6 µM (active)
same,Potency,[3],inactive
same,Potency,[20],inactive
same,Potency,[4],inactive
same,Potency,[6],inactive
same,Potency,[9],inactive
same,Potency,[12],6.62 µM (active)
same,Potency,[14],13.2 µM (active)
same,Potency,[15],inactive
same,Potency,[16],9.35 µM (active)
same,Potency,[17],5.9 µM (active)
same,Potency,[18],inactive
same,Potency,[19],inactive
NC(=O)c1cccc(-c2cccc(OC(=O)NC3CCCCC3)c2)c1,Potency,[1],inactive
same,Potency,[2],inactive
same,Potency,[3],inactive
same,Potency,[20],inactive
same,Potency,[4],inactive
same,Potency,[7],inactive
same,Potency,[8],29.6 µM (active)
same,Potency,[9],inactive
same,Potency,[11],inactive
same,Potency,[12],inactive
same,Potency,[14],inactive
same,Potency,[15],inactive
same,Potency,[16],inactive
same,Potency,[17],inactive
same,Potency,[19],inactive
COc1cc(C(C)C)c(Oc2cnc(NC(CO)CO)nc2N)cc1I,Potency,[1],inactive
same,Potency,[2],1.05 µM (active)
same,Potency,[3],2.64 µM (active)
same,Potency,[20],inactive
same,Potency,[4],inactive
same,Potency,[8],1.48 µM (active)
same,Potency,[9],1.66 µM (active)
same,viability,[10],122%
same,Potency,[11],1.48 µM (active)
same,Potency,[13],inactive
same,viability (% of DMSO control),[15],201% (active)
same,Potency,[16],7.43 µM (active)
same,Potency,[17],inactive
same,Potency,[19],inactive
